# Data: paper PMC7862700, “An all-to-all approach to the identification of sequence-specific readers for epigenetic DNA modifications on cytosine”
# Legend:
# Assay in all cases: DAPPL (digital affinity profiling via proximity ligation, sequencing); 10 mM Tris-HCl pH 7.5, 50 mM NaCl, 1 mM DTT, 4% glycerol, room temperature, 30 min; GST-TFs on glutathione beads, 16-mer random dsDNA library, 0.1% formaldehyde crosslink after washing; high values mean tight binding
# FLI1 = target: T1, FLI1 (Homo sapiens, UniProt Q01543 1-452); details: protein: recombinant; tags: N-terminal GST; dsDNA, one strand shown
# T1 sequence: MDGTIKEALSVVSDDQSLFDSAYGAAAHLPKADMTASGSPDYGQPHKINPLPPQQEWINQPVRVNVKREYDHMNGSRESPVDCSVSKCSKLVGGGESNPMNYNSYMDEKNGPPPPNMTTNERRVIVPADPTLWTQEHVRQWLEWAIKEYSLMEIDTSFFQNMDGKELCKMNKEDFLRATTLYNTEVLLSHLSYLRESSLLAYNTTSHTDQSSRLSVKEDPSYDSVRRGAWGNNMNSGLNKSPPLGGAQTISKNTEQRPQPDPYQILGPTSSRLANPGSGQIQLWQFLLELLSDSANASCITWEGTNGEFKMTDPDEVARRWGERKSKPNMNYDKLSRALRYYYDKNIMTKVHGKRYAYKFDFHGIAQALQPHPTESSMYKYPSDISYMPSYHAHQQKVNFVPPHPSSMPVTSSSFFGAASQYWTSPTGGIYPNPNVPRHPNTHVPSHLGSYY
# Outline: (§1)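 Human transcription factors fused to GST were expressed in yeast, captured on glutathione beads, given DNA barcodes and pooled with a GST-only negative control. Pools were incubated with 200 nmole of a 16-mer random double-stranded DNA library in Tris/NaCl/DTT/glycerol buffer at room temperature for 30 min. They were then washed, crosslinked with 0.1% formaldehyde, proximity-ligated (BsaI/T4 ligase, 1 h, 37 °C), PCR-amplified and sequenced on an Illumina NextSeq500. Binding signal is each 6-mer's read frequency for a factor divided by its frequency for the GST control.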
# ELK1 = target: T2, ELK1 (Homo sapiens, UniProt P19419 1-428); details: protein: recombinant; tags: N-terminal GST; dsDNA, one strand shown
# T2 sequence: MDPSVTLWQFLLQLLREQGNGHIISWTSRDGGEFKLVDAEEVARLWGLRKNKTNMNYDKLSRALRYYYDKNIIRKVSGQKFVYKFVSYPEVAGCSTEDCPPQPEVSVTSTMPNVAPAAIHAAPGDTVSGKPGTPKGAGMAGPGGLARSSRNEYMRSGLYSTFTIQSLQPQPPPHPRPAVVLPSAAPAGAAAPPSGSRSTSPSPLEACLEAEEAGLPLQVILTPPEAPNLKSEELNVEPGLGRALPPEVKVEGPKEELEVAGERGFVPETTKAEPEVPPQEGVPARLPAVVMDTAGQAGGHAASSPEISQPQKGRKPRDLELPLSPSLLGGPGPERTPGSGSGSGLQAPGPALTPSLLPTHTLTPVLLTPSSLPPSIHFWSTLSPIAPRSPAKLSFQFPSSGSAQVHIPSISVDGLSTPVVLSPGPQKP
# Outline: as §1
# GABPA = target: T3, GABPA (Homo sapiens, UniProt Q06546 1-454); details: protein: recombinant; tags: N-terminal GST; dsDNA, one strand shown
# T3 sequence: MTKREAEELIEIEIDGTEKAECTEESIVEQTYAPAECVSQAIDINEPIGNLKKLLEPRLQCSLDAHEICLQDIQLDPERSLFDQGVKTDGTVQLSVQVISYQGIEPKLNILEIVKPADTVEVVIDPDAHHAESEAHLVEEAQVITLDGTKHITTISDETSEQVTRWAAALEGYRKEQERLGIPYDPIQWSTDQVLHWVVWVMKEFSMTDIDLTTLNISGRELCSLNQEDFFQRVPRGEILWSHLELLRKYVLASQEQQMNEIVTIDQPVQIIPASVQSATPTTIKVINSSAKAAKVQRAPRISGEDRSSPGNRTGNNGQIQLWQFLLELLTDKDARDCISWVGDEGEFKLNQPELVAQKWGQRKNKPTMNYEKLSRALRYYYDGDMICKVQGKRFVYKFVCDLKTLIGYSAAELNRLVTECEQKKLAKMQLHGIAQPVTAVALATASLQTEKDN
# Outline: as §1
# ERG = target: T4, ERG (Homo sapiens, UniProt P11308 1-479); details: protein: recombinant; tags: N-terminal GST; dsDNA, one strand shown
# T4 sequence: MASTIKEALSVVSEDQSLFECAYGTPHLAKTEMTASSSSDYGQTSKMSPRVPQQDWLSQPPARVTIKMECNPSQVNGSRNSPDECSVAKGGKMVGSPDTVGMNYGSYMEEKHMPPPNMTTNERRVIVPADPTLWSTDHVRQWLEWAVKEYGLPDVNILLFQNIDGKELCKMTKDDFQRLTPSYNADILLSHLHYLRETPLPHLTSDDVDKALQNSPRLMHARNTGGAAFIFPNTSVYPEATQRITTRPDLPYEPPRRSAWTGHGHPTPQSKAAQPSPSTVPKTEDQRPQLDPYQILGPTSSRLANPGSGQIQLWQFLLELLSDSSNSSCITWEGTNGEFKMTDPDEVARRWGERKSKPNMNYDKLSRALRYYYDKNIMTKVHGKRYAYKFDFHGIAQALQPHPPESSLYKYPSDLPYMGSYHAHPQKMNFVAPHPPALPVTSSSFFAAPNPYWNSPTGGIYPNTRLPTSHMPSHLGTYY
# Outline: as §1
# ELF1 = ELF1 (Homo sapiens, UniProt P32519 1-619); details: protein: recombinant; tags: N-terminal GST; dsDNA, one strand shown
# Sequence of ELF1 (P32519 whole entry): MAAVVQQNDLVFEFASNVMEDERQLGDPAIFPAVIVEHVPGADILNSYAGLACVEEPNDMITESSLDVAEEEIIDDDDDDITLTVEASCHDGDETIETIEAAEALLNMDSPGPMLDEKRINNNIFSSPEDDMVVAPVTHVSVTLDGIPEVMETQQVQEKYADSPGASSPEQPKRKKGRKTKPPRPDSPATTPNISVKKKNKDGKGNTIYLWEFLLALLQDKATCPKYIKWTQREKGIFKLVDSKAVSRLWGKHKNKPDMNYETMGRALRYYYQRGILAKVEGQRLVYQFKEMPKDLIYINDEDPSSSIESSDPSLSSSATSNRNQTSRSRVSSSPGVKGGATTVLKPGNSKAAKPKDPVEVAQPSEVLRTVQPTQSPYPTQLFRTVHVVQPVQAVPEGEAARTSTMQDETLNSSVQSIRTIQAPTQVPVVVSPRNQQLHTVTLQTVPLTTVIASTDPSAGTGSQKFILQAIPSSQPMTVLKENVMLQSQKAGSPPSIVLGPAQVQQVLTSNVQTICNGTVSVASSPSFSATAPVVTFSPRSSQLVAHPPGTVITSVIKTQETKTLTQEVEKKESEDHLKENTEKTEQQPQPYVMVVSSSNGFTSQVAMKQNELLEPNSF
# Outline: as §1
# EHF = target: T5, EHF (Homo sapiens, UniProt Q9NZC4 1-300); details: protein: recombinant; tags: N-terminal GST; dsDNA, one strand shown
# T5 sequence: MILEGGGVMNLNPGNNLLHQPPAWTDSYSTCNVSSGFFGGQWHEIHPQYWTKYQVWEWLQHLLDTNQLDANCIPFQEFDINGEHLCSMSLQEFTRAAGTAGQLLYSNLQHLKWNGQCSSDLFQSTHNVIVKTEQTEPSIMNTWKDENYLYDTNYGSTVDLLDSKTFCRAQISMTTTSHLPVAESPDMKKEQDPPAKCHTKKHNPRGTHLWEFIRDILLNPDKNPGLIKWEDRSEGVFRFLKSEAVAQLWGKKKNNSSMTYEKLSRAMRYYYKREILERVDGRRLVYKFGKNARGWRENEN
# Outline: as §1
# SPI1 = SPI1 (Homo sapiens, UniProt P17947 1-270); details: protein: recombinant; tags: N-terminal GST; dsDNA, one strand shown
# Outline: as §1
# SPIB = SPIB (Homo sapiens, UniProt Q01892 1-262); details: protein: recombinant; tags: N-terminal GST; dsDNA, one strand shown
# Sequence of SPIB (Q01892 whole entry): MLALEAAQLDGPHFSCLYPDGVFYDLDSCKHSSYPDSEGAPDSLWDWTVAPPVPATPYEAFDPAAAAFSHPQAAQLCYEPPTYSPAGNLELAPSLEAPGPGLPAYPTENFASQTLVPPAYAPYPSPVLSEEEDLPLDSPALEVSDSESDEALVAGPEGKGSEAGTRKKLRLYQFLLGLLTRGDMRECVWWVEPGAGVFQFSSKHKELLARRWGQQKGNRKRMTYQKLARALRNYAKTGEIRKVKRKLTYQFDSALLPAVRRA
# Outline: as §1
# ELK3 = target: T6, ELK3 (Homo sapiens, UniProt P41970 1-407); details: protein: recombinant; tags: N-terminal GST; dsDNA, one strand shown
# T6 sequence: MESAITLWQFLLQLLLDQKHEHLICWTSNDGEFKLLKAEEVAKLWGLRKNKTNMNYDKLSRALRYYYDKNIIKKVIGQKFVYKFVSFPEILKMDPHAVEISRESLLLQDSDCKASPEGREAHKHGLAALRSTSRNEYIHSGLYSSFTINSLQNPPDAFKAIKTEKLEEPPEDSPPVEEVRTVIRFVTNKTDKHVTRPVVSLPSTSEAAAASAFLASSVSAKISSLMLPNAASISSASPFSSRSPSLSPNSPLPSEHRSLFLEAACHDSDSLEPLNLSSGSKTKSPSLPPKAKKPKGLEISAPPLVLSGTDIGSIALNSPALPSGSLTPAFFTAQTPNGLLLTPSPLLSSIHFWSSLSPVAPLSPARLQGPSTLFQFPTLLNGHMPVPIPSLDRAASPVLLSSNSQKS
# Outline: as §1
# FEV = target: T7, FEV (Homo sapiens, UniProt Q99581 1-238); details: protein: recombinant; tags: N-terminal GST; dsDNA, one strand shown
# T7 sequence: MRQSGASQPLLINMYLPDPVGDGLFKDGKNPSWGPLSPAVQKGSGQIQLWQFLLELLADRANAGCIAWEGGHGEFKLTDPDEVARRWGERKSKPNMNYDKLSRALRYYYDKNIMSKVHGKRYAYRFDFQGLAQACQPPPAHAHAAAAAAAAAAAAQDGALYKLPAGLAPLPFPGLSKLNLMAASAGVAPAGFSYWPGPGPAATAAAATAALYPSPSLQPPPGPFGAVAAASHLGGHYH
# Outline: as §1
# ETV5 = ETV5 (Homo sapiens, UniProt P41161 1-510); details: protein: recombinant; tags: N-terminal GST; dsDNA, one strand shown
# Sequence of ETV5 (P41161 whole entry): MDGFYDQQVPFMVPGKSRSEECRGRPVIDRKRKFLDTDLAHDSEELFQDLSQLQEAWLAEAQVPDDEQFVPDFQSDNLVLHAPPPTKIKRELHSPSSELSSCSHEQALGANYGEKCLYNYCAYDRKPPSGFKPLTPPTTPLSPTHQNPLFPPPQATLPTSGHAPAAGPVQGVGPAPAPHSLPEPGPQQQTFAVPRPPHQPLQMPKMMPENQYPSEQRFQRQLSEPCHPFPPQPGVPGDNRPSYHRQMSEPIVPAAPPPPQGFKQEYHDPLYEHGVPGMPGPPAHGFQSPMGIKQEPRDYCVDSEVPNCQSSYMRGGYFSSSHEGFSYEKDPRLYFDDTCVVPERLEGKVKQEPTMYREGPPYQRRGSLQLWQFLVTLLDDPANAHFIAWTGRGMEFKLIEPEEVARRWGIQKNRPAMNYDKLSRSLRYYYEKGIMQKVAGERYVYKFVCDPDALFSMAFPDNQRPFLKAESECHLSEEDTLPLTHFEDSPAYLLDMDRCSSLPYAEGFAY
# Outline: as §1
# HSF1 = HSF1 (Homo sapiens, UniProt Q00613 1-529); details: protein: recombinant; tags: N-terminal GST; chain copies: 3; dsDNA, one strand shown
# Sequence of HSF1 (Q00613 whole entry): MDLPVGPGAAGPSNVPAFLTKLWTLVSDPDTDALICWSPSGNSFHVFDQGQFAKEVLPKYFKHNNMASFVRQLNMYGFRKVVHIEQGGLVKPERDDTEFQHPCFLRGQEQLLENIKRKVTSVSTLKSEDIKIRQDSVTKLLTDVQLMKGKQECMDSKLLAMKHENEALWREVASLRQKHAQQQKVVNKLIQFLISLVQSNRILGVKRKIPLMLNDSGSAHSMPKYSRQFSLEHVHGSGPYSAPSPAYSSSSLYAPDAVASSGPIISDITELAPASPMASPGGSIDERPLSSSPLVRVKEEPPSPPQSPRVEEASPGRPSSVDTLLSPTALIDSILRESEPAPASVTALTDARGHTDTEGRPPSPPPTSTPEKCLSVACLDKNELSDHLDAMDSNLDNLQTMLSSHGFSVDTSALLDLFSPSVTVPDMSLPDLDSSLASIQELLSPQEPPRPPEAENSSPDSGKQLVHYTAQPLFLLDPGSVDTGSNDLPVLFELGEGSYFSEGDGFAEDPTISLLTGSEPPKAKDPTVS
# Outline: as §1
# SPIC = target: T8, SPIC (Homo sapiens, UniProt Q8N5J4 1-248); details: protein: recombinant; tags: N-terminal GST; dsDNA, one strand shown
# T8 sequence: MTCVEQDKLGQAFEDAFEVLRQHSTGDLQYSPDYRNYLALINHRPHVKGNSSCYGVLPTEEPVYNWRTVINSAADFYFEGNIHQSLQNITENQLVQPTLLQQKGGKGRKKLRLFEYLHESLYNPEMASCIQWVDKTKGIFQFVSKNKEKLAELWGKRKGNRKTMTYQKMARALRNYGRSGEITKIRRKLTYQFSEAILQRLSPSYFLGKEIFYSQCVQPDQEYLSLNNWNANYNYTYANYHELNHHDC
# Outline: as §1
# ELF4 = ELF4 (Homo sapiens, UniProt Q99607 1-663); details: protein: recombinant; tags: N-terminal GST; dsDNA, one strand shown
# Sequence of ELF4 (Q99607 whole entry): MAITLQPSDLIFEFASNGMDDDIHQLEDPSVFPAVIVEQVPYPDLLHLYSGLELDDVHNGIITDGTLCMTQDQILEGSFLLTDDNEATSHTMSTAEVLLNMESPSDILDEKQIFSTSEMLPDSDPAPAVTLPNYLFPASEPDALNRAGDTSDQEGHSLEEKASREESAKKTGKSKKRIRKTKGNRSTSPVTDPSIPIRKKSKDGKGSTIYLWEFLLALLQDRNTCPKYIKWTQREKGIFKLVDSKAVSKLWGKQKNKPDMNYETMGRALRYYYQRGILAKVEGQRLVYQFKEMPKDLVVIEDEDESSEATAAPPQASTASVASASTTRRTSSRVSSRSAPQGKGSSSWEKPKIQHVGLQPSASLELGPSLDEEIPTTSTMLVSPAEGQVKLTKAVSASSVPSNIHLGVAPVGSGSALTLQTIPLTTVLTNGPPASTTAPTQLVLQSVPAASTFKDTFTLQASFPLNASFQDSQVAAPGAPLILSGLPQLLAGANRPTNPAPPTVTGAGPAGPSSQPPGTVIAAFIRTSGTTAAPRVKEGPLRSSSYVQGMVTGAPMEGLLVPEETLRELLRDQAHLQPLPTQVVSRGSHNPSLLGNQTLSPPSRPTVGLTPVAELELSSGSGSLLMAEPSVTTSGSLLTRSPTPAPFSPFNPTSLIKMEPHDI
# Outline: as §1
# ELK4 = target: T9, ELK4 (Homo sapiens, UniProt P28324-2 1-405); details: protein: recombinant; tags: N-terminal GST; dsDNA, one strand shown
# T9 sequence: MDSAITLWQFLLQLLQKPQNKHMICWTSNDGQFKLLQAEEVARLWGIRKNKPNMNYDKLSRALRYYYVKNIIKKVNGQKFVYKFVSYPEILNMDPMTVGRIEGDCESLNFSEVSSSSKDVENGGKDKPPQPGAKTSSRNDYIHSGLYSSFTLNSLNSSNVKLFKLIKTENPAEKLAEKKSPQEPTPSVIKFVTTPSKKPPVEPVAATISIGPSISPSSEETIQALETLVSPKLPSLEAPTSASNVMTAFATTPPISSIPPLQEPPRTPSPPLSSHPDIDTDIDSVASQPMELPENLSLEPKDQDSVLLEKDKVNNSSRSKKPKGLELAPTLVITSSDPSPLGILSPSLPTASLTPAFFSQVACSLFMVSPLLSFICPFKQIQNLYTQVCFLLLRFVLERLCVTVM
# Outline: as §1
# ETV2 = target: T10, ETV2 (Homo sapiens, UniProt O00321 1-342); details: protein: recombinant; tags: N-terminal GST; dsDNA, one strand shown
# T10 sequence: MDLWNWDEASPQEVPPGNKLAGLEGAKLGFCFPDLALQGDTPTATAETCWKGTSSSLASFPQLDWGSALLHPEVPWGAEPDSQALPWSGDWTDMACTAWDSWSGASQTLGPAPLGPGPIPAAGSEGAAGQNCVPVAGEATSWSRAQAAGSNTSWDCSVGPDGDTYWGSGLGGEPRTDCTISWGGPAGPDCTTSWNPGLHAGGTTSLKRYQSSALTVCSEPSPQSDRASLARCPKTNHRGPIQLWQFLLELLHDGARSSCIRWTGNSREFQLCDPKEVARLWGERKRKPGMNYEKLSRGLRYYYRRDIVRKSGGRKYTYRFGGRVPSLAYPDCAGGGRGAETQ
# Outline: as §1
# ELF3 = target: T11, ELF3 (Homo sapiens, UniProt P78545 1-371); details: protein: recombinant; tags: N-terminal GST; dsDNA, one strand shown
# T11 sequence: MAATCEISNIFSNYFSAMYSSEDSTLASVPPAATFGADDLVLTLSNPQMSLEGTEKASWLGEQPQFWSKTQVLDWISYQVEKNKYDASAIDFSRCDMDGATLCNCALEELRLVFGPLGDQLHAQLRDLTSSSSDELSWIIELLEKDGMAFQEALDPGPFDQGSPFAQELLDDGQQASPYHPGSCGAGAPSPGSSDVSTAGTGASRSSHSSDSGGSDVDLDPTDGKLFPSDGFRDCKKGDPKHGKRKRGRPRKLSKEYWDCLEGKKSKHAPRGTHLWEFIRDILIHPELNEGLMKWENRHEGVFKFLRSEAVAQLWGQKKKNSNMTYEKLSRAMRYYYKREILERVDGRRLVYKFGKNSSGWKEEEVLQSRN
# Outline: as §1
# CRX = CRX (Homo sapiens, UniProt O43186 1-299); details: protein: recombinant; tags: N-terminal GST; dsDNA, one strand shown
# Sequence of CRX (O43186 whole entry): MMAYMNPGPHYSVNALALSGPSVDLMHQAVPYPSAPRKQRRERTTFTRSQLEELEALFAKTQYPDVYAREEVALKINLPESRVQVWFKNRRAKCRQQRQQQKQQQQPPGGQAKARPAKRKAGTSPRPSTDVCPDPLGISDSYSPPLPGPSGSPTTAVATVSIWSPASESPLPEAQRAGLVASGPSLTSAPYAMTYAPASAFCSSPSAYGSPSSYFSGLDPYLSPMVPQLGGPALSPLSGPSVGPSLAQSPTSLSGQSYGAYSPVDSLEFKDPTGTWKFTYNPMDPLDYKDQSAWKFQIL
# Outline: as §1
# ETV1 = ETV1 (Homo sapiens, UniProt P50549 1-477); details: protein: recombinant; tags: N-terminal GST; dsDNA, one strand shown
# Sequence of ETV1 (P50549 whole entry): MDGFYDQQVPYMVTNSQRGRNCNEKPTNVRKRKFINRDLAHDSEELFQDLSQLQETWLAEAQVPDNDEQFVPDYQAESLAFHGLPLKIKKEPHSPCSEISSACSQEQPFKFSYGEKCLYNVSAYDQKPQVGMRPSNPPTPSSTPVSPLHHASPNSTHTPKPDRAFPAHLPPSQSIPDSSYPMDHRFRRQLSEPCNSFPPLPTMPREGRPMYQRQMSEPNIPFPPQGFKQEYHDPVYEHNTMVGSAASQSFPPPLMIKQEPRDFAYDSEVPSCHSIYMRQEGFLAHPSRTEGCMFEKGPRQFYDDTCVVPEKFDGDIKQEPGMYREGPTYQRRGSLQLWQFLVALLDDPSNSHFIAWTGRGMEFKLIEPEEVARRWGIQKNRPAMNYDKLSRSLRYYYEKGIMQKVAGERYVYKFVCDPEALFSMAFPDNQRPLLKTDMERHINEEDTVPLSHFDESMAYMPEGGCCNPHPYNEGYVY
# Outline: as §1
sequence,measurement,setting,value
TATGAT,binding signal,FLI1,"1.21 fold enrichment (6-mer frequency, TF over GST control)"
same,binding signal,ELK1,"1.18 fold enrichment (6-mer frequency, TF over GST control)"
same,binding signal,GABPA,"1.22 fold enrichment (6-mer frequency, TF over GST control)"
same,binding signal,ERG,"1.2 fold enrichment (6-mer frequency, TF over GST control)"
same,binding signal,ELF1,"1.24 fold enrichment (6-mer frequency, TF over GST control)"
same,binding signal,EHF,"1.27 fold enrichment (6-mer frequency, TF over GST control)"
same,binding signal,SPI1,"1.18 fold enrichment (6-mer frequency, TF over GST control)"
same,binding signal,SPIB,"1.23 fold enrichment (6-mer frequency, TF over GST control)"
same,binding signal,ELK3,"1.23 fold enrichment (6-mer frequency, TF over GST control)"
same,binding signal,FEV,"1.16 fold enrichment (6-mer frequency, TF over GST control)"
same,binding signal,ETV5,"1.24 fold enrichment (6-mer frequency, TF over GST control)"
same,binding signal,HSF1,"1.31 fold enrichment (6-mer frequency, TF over GST control)"
same,binding signal,SPIC,"1.29 fold enrichment (6-mer frequency, TF over GST control)"
same,binding signal,ELF4,"1.12 fold enrichment (6-mer frequency, TF over GST control)"
same,binding signal,ELK4,"1.25 fold enrichment (6-mer frequency, TF over GST control)"
same,binding signal,ETV2,"1.27 fold enrichment (6-mer frequency, TF over GST control)"
same,binding signal,ELF3,"1.09 fold enrichment (6-mer frequency, TF over GST control)"
same,binding signal,CRX,"1.5 fold enrichment (6-mer frequency, TF over GST control)"
same,binding signal,ETV1,"1.17 fold enrichment (6-mer frequency, TF over GST control)"
